We go through seven sequences from PMC7862700, “An all-to-all approach to the identification of sequence-specific readers for epigenetic DNA modifications on cytosine”.

Holding throughout (test): DAPPL (digital affinity profiling via proximity ligation, sequencing); 10 mM Tris-HCl pH 7.5, 50 mM NaCl, 1 mM DTT, 4% glycerol, room temperature, 30 min; GST-TFs on glutathione beads, 16-mer random dsDNA library, 0.1% formaldehyde crosslink after washing; high values mean tight binding
Common to all, as to details: protein: recombinant; tags: N-terminal GST; dsDNA, one strand shown

In one test the target is T1, FLI1 (Homo sapiens, UniProt Q01543 1-452).
T1 sequence: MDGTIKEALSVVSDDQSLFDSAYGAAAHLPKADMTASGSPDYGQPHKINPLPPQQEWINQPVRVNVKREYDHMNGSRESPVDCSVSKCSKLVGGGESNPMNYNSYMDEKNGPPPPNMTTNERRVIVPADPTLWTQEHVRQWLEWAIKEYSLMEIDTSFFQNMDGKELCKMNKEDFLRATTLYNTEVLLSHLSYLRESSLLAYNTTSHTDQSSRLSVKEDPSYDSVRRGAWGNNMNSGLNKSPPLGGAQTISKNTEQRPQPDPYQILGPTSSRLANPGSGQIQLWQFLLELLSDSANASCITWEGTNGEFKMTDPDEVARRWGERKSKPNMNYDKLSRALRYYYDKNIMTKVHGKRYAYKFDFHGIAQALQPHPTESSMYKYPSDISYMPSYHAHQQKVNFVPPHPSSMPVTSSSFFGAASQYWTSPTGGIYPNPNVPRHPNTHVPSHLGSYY
An outline of the steps: (§1)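 Yeast served to express human transcription factors as GST fusions, which were then captured on glutathione beads and labelled with DNA barcodes. Pooled with a tag-only sample, they were incubated with 200 nmole of a 16-mer random double-stranded DNA library for 30 min at room temperature in Tris/NaCl/DTT/glycerol buffer, washed, crosslinked with 0.1% formaldehyde, ligated by proximity, amplified by PCR and sequenced. Dividing each hexamer's read frequency for a factor by its frequency for the tag-only sample gives the binding signal.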

In the next test the target is T2, ELK1 (Homo sapiens, UniProt P19419 1-428).
T2 sequence: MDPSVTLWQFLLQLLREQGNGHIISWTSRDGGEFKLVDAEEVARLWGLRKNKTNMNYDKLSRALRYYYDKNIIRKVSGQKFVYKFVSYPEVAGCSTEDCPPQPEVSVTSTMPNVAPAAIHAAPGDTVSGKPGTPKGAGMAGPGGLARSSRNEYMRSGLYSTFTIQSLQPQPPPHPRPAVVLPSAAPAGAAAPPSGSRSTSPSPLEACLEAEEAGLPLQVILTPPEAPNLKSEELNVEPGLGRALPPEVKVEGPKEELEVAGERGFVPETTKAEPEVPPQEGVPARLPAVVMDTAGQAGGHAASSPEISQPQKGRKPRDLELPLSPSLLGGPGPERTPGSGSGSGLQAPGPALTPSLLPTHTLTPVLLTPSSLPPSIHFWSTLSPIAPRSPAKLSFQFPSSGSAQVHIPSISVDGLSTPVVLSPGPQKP
An outline of the steps: as §1

A further test addresses T3, GABPA (Homo sapiens, UniProt Q06546 1-454).
T3 sequence: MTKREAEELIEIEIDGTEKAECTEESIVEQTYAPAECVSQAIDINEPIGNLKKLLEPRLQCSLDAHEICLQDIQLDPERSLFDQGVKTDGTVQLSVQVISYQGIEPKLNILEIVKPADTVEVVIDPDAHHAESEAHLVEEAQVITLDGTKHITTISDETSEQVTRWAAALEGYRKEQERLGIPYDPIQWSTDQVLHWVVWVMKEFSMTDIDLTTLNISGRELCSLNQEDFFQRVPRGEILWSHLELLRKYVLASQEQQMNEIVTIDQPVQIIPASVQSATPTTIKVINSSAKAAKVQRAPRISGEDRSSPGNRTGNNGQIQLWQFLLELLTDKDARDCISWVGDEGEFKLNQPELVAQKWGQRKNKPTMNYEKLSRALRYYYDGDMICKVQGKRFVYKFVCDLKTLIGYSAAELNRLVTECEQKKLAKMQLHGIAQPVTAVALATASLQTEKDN
An outline of the steps: as §1

In a further test the target is T4, ERG (Homo sapiens, UniProt P11308 1-479).
T4 sequence: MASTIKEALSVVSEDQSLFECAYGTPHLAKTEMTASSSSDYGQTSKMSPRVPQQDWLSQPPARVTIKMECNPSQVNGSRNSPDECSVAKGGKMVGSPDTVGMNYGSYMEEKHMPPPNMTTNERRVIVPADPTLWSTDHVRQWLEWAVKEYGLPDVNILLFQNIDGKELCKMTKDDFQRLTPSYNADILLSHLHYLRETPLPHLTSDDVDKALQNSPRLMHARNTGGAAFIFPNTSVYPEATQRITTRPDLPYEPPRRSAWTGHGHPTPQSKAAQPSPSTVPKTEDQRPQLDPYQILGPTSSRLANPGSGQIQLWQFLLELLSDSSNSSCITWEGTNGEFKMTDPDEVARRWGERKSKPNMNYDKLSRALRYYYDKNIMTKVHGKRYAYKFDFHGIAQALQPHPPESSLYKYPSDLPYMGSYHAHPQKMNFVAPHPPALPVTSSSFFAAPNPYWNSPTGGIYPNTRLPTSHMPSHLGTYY
An outline of the steps:
as §1

The target of the next test is ELF1 (Homo sapiens, UniProt P32519 1-619). The gist of the method:
as §1

The target in the next test is T5, EHF (Homo sapiens, UniProt Q9NZC4 1-300).
T5 sequence: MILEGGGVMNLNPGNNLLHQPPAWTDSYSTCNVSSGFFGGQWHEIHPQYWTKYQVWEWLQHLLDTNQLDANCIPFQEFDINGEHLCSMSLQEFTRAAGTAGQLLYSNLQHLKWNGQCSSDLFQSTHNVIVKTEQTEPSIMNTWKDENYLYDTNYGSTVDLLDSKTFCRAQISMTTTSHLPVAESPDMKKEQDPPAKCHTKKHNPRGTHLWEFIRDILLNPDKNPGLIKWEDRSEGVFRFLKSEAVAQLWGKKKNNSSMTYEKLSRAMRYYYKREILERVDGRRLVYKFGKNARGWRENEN
The gist of the method:
as §1

A further test deals with SPI1 (Homo sapiens, UniProt P17947 1-270). An outline of the steps:
as §1

The next test deals with SPIB (Homo sapiens, UniProt Q01892 1-262). The gist of the method: as §1
A further test deals with T6, ELK3 (Homo sapiens, UniProt P41970 1-407).
T6 sequence: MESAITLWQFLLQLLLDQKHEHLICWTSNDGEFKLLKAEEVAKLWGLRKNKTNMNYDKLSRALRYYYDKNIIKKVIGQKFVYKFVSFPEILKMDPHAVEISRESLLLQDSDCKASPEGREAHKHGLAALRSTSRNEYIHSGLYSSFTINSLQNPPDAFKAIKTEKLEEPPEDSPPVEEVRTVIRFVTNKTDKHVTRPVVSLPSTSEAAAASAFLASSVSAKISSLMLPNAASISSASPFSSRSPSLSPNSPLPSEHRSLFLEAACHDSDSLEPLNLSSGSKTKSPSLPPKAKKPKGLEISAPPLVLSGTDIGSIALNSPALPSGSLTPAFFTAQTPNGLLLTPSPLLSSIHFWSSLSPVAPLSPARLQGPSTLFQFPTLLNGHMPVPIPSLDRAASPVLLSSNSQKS
The gist of the method:
as §1

Sequence of ELF1 (P32519 whole entry): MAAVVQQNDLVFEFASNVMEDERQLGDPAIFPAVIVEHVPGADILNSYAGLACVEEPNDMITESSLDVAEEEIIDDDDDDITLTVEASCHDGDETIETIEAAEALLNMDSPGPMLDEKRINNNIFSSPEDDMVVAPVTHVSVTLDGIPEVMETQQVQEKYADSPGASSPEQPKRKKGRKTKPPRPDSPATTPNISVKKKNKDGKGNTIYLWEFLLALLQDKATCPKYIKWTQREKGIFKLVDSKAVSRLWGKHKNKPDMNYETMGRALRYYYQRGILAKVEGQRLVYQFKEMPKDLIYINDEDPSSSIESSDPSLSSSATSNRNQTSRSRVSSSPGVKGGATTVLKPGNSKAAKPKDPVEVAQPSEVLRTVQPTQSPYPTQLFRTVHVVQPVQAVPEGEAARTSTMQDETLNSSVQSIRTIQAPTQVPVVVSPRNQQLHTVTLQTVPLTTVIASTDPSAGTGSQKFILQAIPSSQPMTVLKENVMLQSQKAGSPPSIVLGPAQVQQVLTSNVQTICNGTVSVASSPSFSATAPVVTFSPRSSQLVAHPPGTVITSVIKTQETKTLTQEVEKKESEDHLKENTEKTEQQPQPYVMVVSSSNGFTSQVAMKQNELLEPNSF
Sequence of SPIB (Q01892 whole entry): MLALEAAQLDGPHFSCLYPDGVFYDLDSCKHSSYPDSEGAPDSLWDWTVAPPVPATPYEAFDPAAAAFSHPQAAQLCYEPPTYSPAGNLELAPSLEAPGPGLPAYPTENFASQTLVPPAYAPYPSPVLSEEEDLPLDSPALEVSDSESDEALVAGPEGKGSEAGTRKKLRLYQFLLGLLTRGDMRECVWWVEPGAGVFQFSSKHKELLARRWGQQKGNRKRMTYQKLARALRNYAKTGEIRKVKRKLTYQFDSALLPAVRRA

Turning to TAAAGT, the binding signal was 1.22 fold enrichment (6-mer frequency, TF over GST control) with FLI1; 1.14 fold enrichment (6-mer frequency, TF over GST control) with ELK1; 1.24 fold enrichment (6-mer frequency, TF over GST control) in the test with GABPA; 1.17 fold enrichment (6-mer frequency, TF over GST control) in the test with ERG; 1.18 fold enrichment (6-mer frequency, TF over GST control) with ELF1; 1.18 fold enrichment (6-mer frequency, TF over GST control) with EHF. Also, the binding signal was 1.21 fold enrichment (6-mer frequency, TF over GST control) with SPI1; 1.11 fold enrichment (6-mer frequency, TF over GST control) in the test with SPIB; 1.38 fold enrichment (6-mer frequency, TF over GST control) with ELK3.
With GAACTA, the binding signal was 1.39 fold enrichment (6-mer frequency, TF over GST control) with FLI1; 1.39 fold enrichment (6-mer frequency, TF over GST control) with ELK1; 1.34 fold enrichment (6-mer frequency, TF over GST control) with GABPA; 1.32 fold enrichment (6-mer frequency, TF over GST control) with ERG; 1.3 fold enrichment (6-mer frequency, TF over GST control) in the test with ELF1; 1.37 fold enrichment (6-mer frequency, TF over GST control) with EHF. Further, the binding signal is 1.41 fold enrichment (6-mer frequency, TF over GST control) in the test with SPI1; 1.32 fold enrichment (6-mer frequency, TF over GST control) with SPIB; 1.37 fold enrichment (6-mer frequency, TF over GST control) with ELK3.
In the case of TACCTT, the binding signal is 1.36 fold enrichment (6-mer frequency, TF over GST control) with FLI1; 1.33 fold enrichment (6-mer frequency, TF over GST control) in the test with ELK1; 1.36 fold enrichment (6-mer frequency, TF over GST control) in the test with GABPA; 1.42 fold enrichment (6-mer frequency, TF over GST control) with ERG; 1.3 fold enrichment (6-mer frequency, TF over GST control) with ELF1; 1.47 fold enrichment (6-mer frequency, TF over GST control) with EHF. Also, the binding signal with SPI1 was 1.33 fold enrichment (6-mer frequency, TF over GST control); in the test with SPIB, 1.42 fold enrichment (6-mer frequency, TF over GST control); with ELK3, 1.23 fold enrichment (6-mer frequency, TF over GST control).
For the sequence TAGCCT, the binding signal with FLI1 was 1.27 fold enrichment (6-mer frequency, TF over GST control); with ELK1, 1.21 fold enrichment (6-mer frequency, TF over GST control); in the test with GABPA, 1.18 fold enrichment (6-mer frequency, TF over GST control); with ERG, 1.23 fold enrichment (6-mer frequency, TF over GST control); with ELF1, 1.28 fold enrichment (6-mer frequency, TF over GST control); with EHF, 1.26 fold enrichment (6-mer frequency, TF over GST control). Besides, the binding signal with SPI1 was 1.23 fold enrichment (6-mer frequency, TF over GST control); with SPIB, 1.2 fold enrichment (6-mer frequency, TF over GST control); with ELK3 it was 1.14 fold enrichment (6-mer frequency, TF over GST control).
Regarding TTATTT, the binding signal with FLI1 is 1.4 fold enrichment (6-mer frequency, TF over GST control); with ELK1 it was 1.42 fold enrichment (6-mer frequency, TF over GST control); with GABPA, 1.33 fold enrichment (6-mer frequency, TF over GST control); with ERG, 1.44 fold enrichment (6-mer frequency, TF over GST control); with ELF1, 1.3 fold enrichment (6-mer frequency, TF over GST control); in the test with EHF, 1.35 fold enrichment (6-mer frequency, TF over GST control). Further, the binding signal is 1.44 fold enrichment (6-mer frequency, TF over GST control) with SPI1; 1.37 fold enrichment (6-mer frequency, TF over GST control) in the test with SPIB; 1.33 fold enrichment (6-mer frequency, TF over GST control) with ELK3.
Take CCTCTA: the binding signal with FLI1 was 1.24 fold enrichment (6-mer frequency, TF over GST control); in the test with ELK1 it was 1.48 fold enrichment (6-mer frequency, TF over GST control); with GABPA, 1.39 fold enrichment (6-mer frequency, TF over GST control); with ERG, 1.32 fold enrichment (6-mer frequency, TF over GST control); with ELF1, 1.42 fold enrichment (6-mer frequency, TF over GST control); in the test with EHF, 1.31 fold enrichment (6-mer frequency, TF over GST control). In addition, the binding signal was 1.33 fold enrichment (6-mer frequency, TF over GST control) in the test with SPI1; 1.38 fold enrichment (6-mer frequency, TF over GST control) with SPIB; 1.32 fold enrichment (6-mer frequency, TF over GST control) with ELK3.
Consider CCTGTT, for which the binding signal in the test with FLI1 was 1.79 fold enrichment (6-mer frequency, TF over GST control); with ELK1, 1.63 fold enrichment (6-mer frequency, TF over GST control); with GABPA it was 1.73 fold enrichment (6-mer frequency, TF over GST control); in the test with ERG, 1.72 fold enrichment (6-mer frequency, TF over GST control); with ELF1, 1.75 fold enrichment (6-mer frequency, TF over GST control); in the test with EHF, 1.76 fold enrichment (6-mer frequency, TF over GST control). Also, the binding signal is 2 fold enrichment (6-mer frequency, TF over GST control) in the test with SPI1; 1.75 fold enrichment (6-mer frequency, TF over GST control) in the test with SPIB; 1.94 fold enrichment (6-mer frequency, TF over GST control) with ELK3.
